According to PubChem BioAssay AID447 (National Center for Advancing Translational Sciences (NCATS), 2006):
Fewer than 10 of roughly 69,000 compounds were called active. Roughly 100% stayed inconclusive and do not appear here. The rule behind the calls is not given here. This is one part of the list.

These molecules were tested against UDP-N-acetylglucosamine--peptide N-acetylglucosaminyltransferase 110 kDa subunit (Homo sapiens) (UniProt O15294) (assay: O-Glc NAc Transferase (sOGT)). Settings: sOGT fluorescence polarization UDP-GlcNAc probe displacement.
Sequence of UDP-N-acetylglucosamine--peptide N-acetylglucosaminyltransferase 110 kDa subunit (Homo sapiens) (O15294 whole entry, looked up): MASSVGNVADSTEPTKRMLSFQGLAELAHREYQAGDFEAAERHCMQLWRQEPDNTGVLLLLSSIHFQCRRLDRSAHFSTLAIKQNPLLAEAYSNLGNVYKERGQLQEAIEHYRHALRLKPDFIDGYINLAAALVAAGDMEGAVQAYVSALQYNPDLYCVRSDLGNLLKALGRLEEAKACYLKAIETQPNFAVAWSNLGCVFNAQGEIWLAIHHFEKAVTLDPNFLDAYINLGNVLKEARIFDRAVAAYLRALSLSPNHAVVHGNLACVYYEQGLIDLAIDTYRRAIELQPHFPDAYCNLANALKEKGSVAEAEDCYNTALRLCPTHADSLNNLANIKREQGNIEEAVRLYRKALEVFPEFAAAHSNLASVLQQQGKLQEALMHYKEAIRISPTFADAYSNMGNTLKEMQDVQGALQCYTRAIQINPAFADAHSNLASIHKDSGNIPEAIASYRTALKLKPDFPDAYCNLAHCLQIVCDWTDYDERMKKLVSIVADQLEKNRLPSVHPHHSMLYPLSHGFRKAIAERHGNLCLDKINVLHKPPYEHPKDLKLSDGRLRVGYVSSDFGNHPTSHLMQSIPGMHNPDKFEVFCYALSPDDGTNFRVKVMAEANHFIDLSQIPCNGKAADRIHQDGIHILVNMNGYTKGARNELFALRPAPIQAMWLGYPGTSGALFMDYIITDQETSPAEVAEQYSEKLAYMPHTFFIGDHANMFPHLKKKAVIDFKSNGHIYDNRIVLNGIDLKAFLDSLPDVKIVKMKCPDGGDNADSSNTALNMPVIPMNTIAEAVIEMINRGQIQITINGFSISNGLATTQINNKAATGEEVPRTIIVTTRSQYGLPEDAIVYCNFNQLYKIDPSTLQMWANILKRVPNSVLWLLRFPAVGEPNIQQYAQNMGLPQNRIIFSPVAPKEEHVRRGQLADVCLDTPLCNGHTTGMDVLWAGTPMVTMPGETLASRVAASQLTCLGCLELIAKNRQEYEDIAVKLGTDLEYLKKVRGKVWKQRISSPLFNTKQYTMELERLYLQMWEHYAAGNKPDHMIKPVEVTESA
Excerpt: NIH Molecular Libraries Screening Centers Network [MLSCN]
NIH Chemical Genomics Center [NCGC]
Suzanne Walker [Harvard Medical School]
OGT is the sole enzyme that mediates the attachment of O-GlcNAc groups to serine and threonine residues in the nucleus and cytoplasm of eukaryotic cells, and no specific inhibitors are known. This type of glycosylation is involved in signal transduction and plays a key role in many essential cellular processes. High O-GlcNAc levels have been correlated to insulin resistance and type 2 diabetes. In addition to elucidating the role of O-GlcNAc in cellular processes, inhibitors of OGT might be useful in studying and perhaps treating type 2 diabetes. Since HTS-amenable direct assay for OGT activity is currently unavailable, a simpler substrate-displacement screen was performed. The signal measured is based on the change in fluorescence polarization of a fluorescein-labeled UDP-GlcNAc upon displacement from its complex with OGT. Recombinant truncated version of the enzyme, sOGT, as well as labeled probe, were made available by Suzanne Walker and Benjamin Gross, Harvard Medical School. […]
Three uL of reagents were dispensed to 1536-well Greiner black plates. […] The plates were incubated for 15 min at room temperature, and then read on ViewLux (Perkin-Elmer) High-throughput CCD imager using fluorescein polarization filter set and 45 seconds exposure time. […]

Compound	Potency
O=C1CCCN1CC#CCN1CCCC1	29.9 µM (active)
